From PubChem BioAssay (NCATS) come the findings set out here.

Inconclusive results are not listed. Unmarked numbers belong to inactive results. Activity calls are given as the source filed them. Calls follow the shape of the dose curve; as a rule, active = well fitted curve in the direction sought with a large enough effect; inconclusive = small, poorly fitted or top-dose-only effect, or another doubt; inactive = no such curve, though single readings can be large; an effect the other way counts as inactive or inconclusive.

Experiment [1] has as its target Rap guanine nucleotide exchange factor 3 (Homo sapiens) (UniProt O95398). Description: Confirmatory qHTS for antagonist of cAMP-regulated guanine nucleotide exchange factor 3 (EPAC1) (AID 1645880). Also: nearly all actives have a fitted effect of over 55% in size. Also: potency is read from the fitted curve at half-maximal effect.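 As to activity, negative = inhibition: plate controls were DMSO only for no effect and full effect of the ATA control for full effect.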 The note with it: EPAC1 Rap1B-BODIPY-GDP exchange, fluorescence; activity, negative = inhibition: at 115 µM (top of the series). In short, it runs like this:
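Released BODIPY-GDP fluoresces less than Rap1-bound BODIPY-GDP; the signal is followed at 480/540 nm at 5-min intervals over 30 min, after 5 min at room temperature. Reactions contain 100 nM EPAC1, 250 nM RAP1B-BODIPY-GDP and 50 uM GDP; results are normalized to ATA and DMSO.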
Background: qHTS replaces the single test concentration by a dilution series.

Experiment [2] deals with Rap guanine nucleotide exchange factor 4 (Homo sapiens) (UniProt Q8WZA2). Description: Confirmatory qHTS for agonist of cAMP-regulated guanine nucleotide exchange factor 4 (EPAC2) (AID 1645884). Also: nearly all actives have a fitted effect of over 65% in size. Also: potency is read from the fitted curve at half-maximal effect. As to activation: % is scaled to controls: 0 for no effect and ±100 for the full control effect.
Rap guanine nucleotide exchange factor 4 (Homo sapiens), sequence (Q8WZA2 whole entry, looked up): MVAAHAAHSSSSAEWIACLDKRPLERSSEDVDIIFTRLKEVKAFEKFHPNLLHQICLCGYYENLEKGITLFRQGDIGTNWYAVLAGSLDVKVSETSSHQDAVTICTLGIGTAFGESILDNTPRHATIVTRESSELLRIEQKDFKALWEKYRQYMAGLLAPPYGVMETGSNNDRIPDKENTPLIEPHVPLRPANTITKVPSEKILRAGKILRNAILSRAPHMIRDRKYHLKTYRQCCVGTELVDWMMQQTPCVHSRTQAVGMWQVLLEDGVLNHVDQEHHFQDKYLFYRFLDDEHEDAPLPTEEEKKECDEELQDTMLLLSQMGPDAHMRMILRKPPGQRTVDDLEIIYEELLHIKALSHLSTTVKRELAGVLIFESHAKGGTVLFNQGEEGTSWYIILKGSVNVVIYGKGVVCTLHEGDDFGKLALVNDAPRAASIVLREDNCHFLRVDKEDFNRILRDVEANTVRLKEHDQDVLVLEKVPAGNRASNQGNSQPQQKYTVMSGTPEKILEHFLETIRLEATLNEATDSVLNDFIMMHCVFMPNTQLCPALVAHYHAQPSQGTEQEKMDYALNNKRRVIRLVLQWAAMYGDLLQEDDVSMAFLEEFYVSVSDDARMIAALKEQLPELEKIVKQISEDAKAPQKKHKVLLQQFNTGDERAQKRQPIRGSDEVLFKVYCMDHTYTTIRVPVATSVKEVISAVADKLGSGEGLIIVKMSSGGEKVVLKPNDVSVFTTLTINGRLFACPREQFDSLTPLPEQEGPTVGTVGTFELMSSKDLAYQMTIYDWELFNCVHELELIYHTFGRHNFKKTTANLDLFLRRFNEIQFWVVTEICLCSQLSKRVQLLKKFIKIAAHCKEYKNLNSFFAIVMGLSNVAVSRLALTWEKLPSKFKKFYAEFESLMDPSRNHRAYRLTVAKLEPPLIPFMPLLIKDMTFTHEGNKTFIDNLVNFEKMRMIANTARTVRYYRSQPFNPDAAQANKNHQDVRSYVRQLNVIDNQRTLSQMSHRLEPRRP
For experiment [3] the target is unchanged. Description: Confirmatory qHTS for antagonist of cAMP-regulated guanine nucleotide exchange factor 4 (EPAC2) (AID 1645885). Also: nearly all actives have a fitted effect of over 25% in size. Also: potency is read from the fitted curve at half-maximal effect. As to activity change, negative = inhibition: % is scaled to controls: 0 for no effect and ±100 for the full control effect.
Experiment [4] deals with Rap guanine nucleotide exchange factor 3 (Homo sapiens) (UniProt O95398). Description: Counterscreen qHTS for antagonist of cAMP-regulated guanine nucleotide exchange factor 3 (EPAC1) (AID 1645888). Also: % of control where 0% means no effect. In short, it runs like this: (§1)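 Rap1B-BODIPY-GDP 250 nM + GDP 50 uM; cpds 7-pt, final 9.74 nM–152 uM (activator mode) or from 7.32 nM upwards (inhibitor mode); RT; FI 480/540 nm at 5 and 30 min, then ± cAMP, reread.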
Rap guanine nucleotide exchange factor 3 (Homo sapiens), sequence (O95398 whole entry, looked up): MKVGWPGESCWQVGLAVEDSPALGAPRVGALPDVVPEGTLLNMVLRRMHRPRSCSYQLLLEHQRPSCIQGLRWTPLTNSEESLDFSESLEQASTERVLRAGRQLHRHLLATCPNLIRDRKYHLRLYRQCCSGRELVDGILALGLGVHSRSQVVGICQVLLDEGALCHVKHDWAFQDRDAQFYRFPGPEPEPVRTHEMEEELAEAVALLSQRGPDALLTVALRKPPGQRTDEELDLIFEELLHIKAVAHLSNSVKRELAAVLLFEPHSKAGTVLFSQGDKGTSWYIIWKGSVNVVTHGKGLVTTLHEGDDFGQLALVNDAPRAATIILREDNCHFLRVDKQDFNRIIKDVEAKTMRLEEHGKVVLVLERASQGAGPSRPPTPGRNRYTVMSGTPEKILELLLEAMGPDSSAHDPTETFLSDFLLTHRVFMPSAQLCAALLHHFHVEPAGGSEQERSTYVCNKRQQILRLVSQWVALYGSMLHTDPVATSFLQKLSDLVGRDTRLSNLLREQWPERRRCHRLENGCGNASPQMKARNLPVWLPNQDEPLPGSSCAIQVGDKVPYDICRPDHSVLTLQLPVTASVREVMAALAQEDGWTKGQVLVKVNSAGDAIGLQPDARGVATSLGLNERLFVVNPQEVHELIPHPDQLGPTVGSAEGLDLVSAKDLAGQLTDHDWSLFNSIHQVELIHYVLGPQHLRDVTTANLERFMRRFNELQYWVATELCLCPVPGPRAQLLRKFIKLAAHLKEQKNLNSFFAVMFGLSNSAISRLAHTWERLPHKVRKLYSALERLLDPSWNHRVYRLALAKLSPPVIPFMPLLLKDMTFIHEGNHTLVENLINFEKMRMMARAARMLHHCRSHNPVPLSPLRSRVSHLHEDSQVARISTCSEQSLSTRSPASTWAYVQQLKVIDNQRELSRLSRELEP
A general note: The purpose of a counterscreen is to sort out artefacts and off-target activity.

Experiment [5] shares this target. Description: Counterscreen qHTS for agonist of cAMP-regulated guanine nucleotide exchange factor 3 (EPAC1) (AID 1645889). Also: nearly all actives have a fitted effect of over 40% in size. Also: potency is read from the fitted curve at half-maximal effect. As to activation: % of control where 0% means no effect. Summed up: as §1

As to `Cc1[nH]c2ccccc2c1C(c1ccccc1)c1ccc(Cl)s1` (stereo not drawn), the Potency entry in experiment [1], in experiment [2], in experiment [3], in experiment [4] and in experiment [5] was “inactive” throughout.

Consider `O=c1oc2cc(O)ccc2cc1-c1nnc(Nc2ccccc2F)s1`, for which the Potency entry in experiment [1] and in experiment [4] was “inactive” each time. Also, the Potency in experiment [2] is 14.1 µM (active); in experiment [3], 3.38 µM (active); in experiment [5], 3.55 µM (active).

For the compound `N=C1/C(=C/c2coc3ccccc3c2=O)C(=O)N=C2SC(c3ccco3)=NN12`, the Potency result in experiment [1], in experiment [2], in experiment [3] and in experiment [4] was “inactive” each time. Also, the Potency in experiment [5] was 39.8 µM (active).

As to `Cc1ccc(N2C(=O)c3cccc4c(N)ccc(c34)C2=O)c2cccnc12`, the Potency entry in experiment [1], in experiment [3] and in experiment [4] was “inactive” each time. Further, the values for the Potency in experiment [2] and in experiment [5] were 112 µM (active) and 10 µM (active), respectively.

On to `COc1ccc(-c2nc(N/N=C(\C)c3ccc(O)cc3)c3ccccc3n2)cc1`, for which the Potency result in experiment [1] and in experiment [3] was “inactive” in each case. Besides, the activation in experiment [2] is -0.683% [at 17.1 µM, percent relative to cAMP agonist control]; in experiment [5], 22.7% [at 30.8 µM]. For the same compound, the activity change, negative = inhibition in experiment [4] is 8.99% [at 30.8 µM].

As for `O=C(N=c1ccn(-c2nc3ccccc3nc2NS(=O)(=O)c2ccccc2)cc1)c1ccccc1Cl`, the Potency entry in experiment [1] and in experiment [4] was “inactive” throughout. Further, the Potency in experiment [2] is 89.1 µM (active); in experiment [3], 75.7 µM (active); in experiment [5] it was 79.4 µM (active).

With `COc1cc(/C=C(\C#N)c2nc3ccccc3o2)ccc1O`, the Potency entry in experiment [1] and in experiment [3] was “inactive” each time. For the same compound, the activation in experiment [2] is 7.08% [at 17.1 µM, percent relative to cAMP agonist control]; in experiment [5] it was 23.5% [at 30.8 µM]. In addition, the activity change, negative = inhibition in experiment [4] was 3.99% [at 30.8 µM].

For `Nc1ccccc1Oc1ccc2ccccc2c1`, the Potency result in experiment [1], in experiment [2], in experiment [3] and in experiment [4] was “inactive” in each case.

`COc1ccc(C(=O)/C=C/c2ccc(N(C)C)cc2)c(OC)c1`: the Potency entry in experiment [1], in experiment [2], in experiment [3] and in experiment [4] was “inactive” in each case.

In the case of `Oc1c(C(c2ccccc2)N2CCN(c3ccccc3)CC2)sc2nc(-c3ccco3)nn12` (stereo not drawn), the Potency entry in experiment [1], in experiment [2], in experiment [3] and in experiment [4] was “inactive” in each case.

`CCOc1ccc(NC(=O)/C(C#N)=C/c2ccc(N3CCCC3)c(C)c2)cc1`: the Potency result in experiment [1] and in experiment [3] was “inactive” in each case. The activation in experiment [2] was 3.1% [at 17.1 µM, percent relative to cAMP agonist control]. Also, the activity change, negative = inhibition in experiment [4] is 15.4% [at 30.8 µM].

As for `COC(=O)C1=CC(C(=O)c2cccs2)=NN(c2ccc(OC)cc2)C1C(=O)OC` (stereo not drawn), the Potency result in experiment [1] and in experiment [3] was “inactive” throughout. Further, the activation in experiment [2] is 9.11% [at 17.1 µM, percent relative to cAMP agonist control]. Also, in experiment [4], the activity change, negative = inhibition was -26% [at 30.8 µM].

As to `CCc1cccc(CC)c1N1C(=O)C2=C(SCCCS2)C1=O`, the Potency result in experiment [1], in experiment [3] and in experiment [4] was “inactive” throughout. Besides, the Potency in experiment [2] was 112 µM (active).

As for `O=C(/C=C/c1ccc(N2CCOCC2)cc1)c1ccccc1`, the Potency result in experiment [1], in experiment [2], in experiment [3], in experiment [4] and in experiment [5] was “inactive” in each case.

On to `COc1ccc(C)cc1CN1C(=O)c2ccccc2C1=O`, for which the Potency entry in experiment [1] and in experiment [3] was “inactive” each time. Also, the activation in experiment [2] is -0.218% [at 17.1 µM, percent relative to cAMP agonist control]; in experiment [5], 12.1% [at 30.8 µM]. For the same compound, the activity change, negative = inhibition in experiment [4] was -7.92% [at 30.8 µM].

Turning to `O=C(Cn1ccc(=O)[nH]c1=O)c1ccc([N+](=O)[O-])o1`, the Potency result in experiment [1] and in experiment [3] was “inactive” throughout. Besides, the activation in experiment [2] was 15.2% [at 17.1 µM, percent relative to cAMP agonist control]; in experiment [5] it was 18.6% [at 30.8 µM]. In experiment [4], the activity change, negative = inhibition was -11.8% [at 30.8 µM].

`N=C1/C(=C\c2coc3ccc(O)cc3c2=O)C(=O)N=C2SC=CN12`: the Potency entry in experiment [1], in experiment [3] and in experiment [4] was “inactive” throughout. The figures for the Potency in experiment [2] and in experiment [5] were 112 µM (active) and 44.7 µM (active), respectively.

As for `CCN(CC)C(=O)c1ccc(/C=C/c2c[nH]c3ccccc23)[n+](C)c1`, the Potency result in experiment [1] and in experiment [3] was “inactive” each time. Further, the activation in experiment [2] was 6.96% [at 17.1 µM, percent relative to cAMP agonist control]. Also, in experiment [4], the activity change, negative = inhibition was 70% [at 30.8 µM]. Moreover, the Potency in experiment [5] was 15.8 µM (active).

With `Cn1cc(/C=C2\SC(=S)N(NC(=O)c3ccccc3Cl)C2=O)c2ccccc21`, the Potency result in experiment [1], in experiment [3] and in experiment [4] was “inactive” in each case. The values for the Potency in experiment [2] and in experiment [5] were 100 µM (active) and 63.1 µM (active), respectively.

On to `CCOc1cc(/C=N/NC(=O)c2ccc(-c3csc(Nc4ccc(C)cc4)n3)cc2)ccc1OCC(=O)O`, for which the Potency in experiment [1] was 23.9 µM (active). In addition, the Potency result in experiment [2], in experiment [3] and in experiment [4] was “inactive” each time.

`O=C1c2cccc3c(N4CCCCC4)ccc(c23)C(=O)N1c1ccc(O)cc1`: the Potency entry in experiment [1], in experiment [3], in experiment [4] and in experiment [5] was “inactive” each time. Also, in experiment [2], the Potency is 112 µM (active).

For `COc1ccc(CN(C(=O)c2cccs2)c2ccccc2)cc1`, the Potency result in experiment [1] and in experiment [3] was “inactive” in each case. For the same compound, the activation is 16.8% [at 17.1 µM, percent relative to cAMP agonist control] in experiment [2] and 12% [at 30.8 µM] in experiment [5]. In addition, the activity change, negative = inhibition in experiment [4] was -5.93% [at 30.8 µM].

For the compound `N#C/C(=C\c1ccc(N2CCOCC2)o1)c1nc2ccccc2[nH]1`, the Potency entry in experiment [1], in experiment [3] and in experiment [4] was “inactive” each time. In addition, the Potency in experiment [2] is 112 µM (active); in experiment [5] it was 39.8 µM (active).

For `O=C(N/N=C/c1cccnc1)c1cc(-c2ccccc2OCc2ccccc2)n[nH]1`, the Potency result in experiment [1], in experiment [3] and in experiment [4] was “inactive” each time. Besides, the figures for the Potency in experiment [2] and in experiment [5] were 89.1 µM (active) and 25.1 µM (active), respectively.

On to `Cc1ccc(S(=O)(=O)N2CCN(C(=O)c3ccc4c(c3)OCO4)CC2)cc1`, for which the Potency entry in experiment [1] and in experiment [3] was “inactive” each time. The activation in experiment [2] is 0.378% [at 17.1 µM, percent relative to cAMP agonist control]; in experiment [5] it was 24.8% [at 30.8 µM]. For the same compound, in experiment [4], the activity change, negative = inhibition is -2% [at 30.8 µM].
